For orientation: AC50 means the concentration at which the activity in the assay is half-maximal.

SMILES strings stand for the structures. Records with an inconclusive call do not appear. Activity calls are given as the source filed them. Rule for the calls: active = hit-call score of the fitted dose curve at least 0.9, where 1 is the maximum; inconclusive = response in the unintended direction; inactive = score below 0.9.

The test deals with guinea pig Histamine Receptor (H2), gene 100729734. As to the kind of experiment: NVS_GPCR_gH2: NovaScreen (NVS) G Protein-Coupled Receptor Assay for guinea pig Histamine Receptor (H2) (AID 2283342). The procedure: NVS_GPCR_gH2 is a biochemical, single-readout assay that uses extracted gene-proteins from Guinea pig striatal membranes in a tissue-based cell-free assay. Measurements were taken 1 hour after chemical dosing in a 96-well plate.NVS_GPCR_gH2 is one of one assay component(s) measured or calculated from the NVS_GPCR_gH2 assay. It is designed to make measurements of radioligand binding, a form of binding reporter, as detected with scintillation counting signals by Filter-based radiodetection technology.Data from the assay component NVS_GPCR_gH2 was analyzed into 1 assay endpoint. This assay endpoint, NVS_GPCR_gH2, was analyzed in the positive analysis fitting direction relative to DMSO as the negative control and baseline of activity. Using a type of binding reporter, loss-of-signal activity can be used to understand changes in the binding as they relate to the gene Hrh2. Furthermore, this assay endpoint can be referred to as a primary readout, because the performed assay has only produced 1 assay endpoint. To generalize the intended target to other relatable targets, this assay endpoint is annotated to the gpcr intended target family, where the subfamily is rhodopsin-like receptor.
Binding assays used specific radioligands (tritiated, iodinated) with non-radioactive competitive displacement ligands in agonist or antagonist protocols (as indicated) and various reference compounds and inhibitors to titrate specific binding to receptors and transporters. Most enzyme assays (CYPs, kinases, phosphatases, proteases, HDACs) used recombinant protein and specific substrates (fluorescence mostly, some colorimetric and radioactive) and inhibitors, followed by a biochemical separation of substrate and product. All assays for the biochemical HTS were initially run in duplicate at a single concentration (10 uM for CYP450 assays and 25 uM for all others). Assay-chemical combinations meeting a pre-defined threshold (e.g., 30% inhibition and other criteria defined below) were then run in singleton concentration-response format with maximum concentration of 20 uM for CYPs and 50 uM for all others. Each assay was run with positive and negative controls, and concurrent controls on every plate. The follow-up (secondary) screen tested active chemical-pairs in concentration series, as well as a few additional assays not tested in the primary screen, some selected negative inactives, and several cases re-run in the concentration series for confirmatory purposes.
`CCCN(C1CCN(C(=O)C2CCNCC2)CC1)[C@@H]1CCc2ccc(OC)cc2C1`: the AC50 was 16.9 µM (active).

`Fc1ccccc1[C@@H](F)COC1CCC(Nc2ncnc3[nH]ncc23)CC1` (stereo partly drawn): the result was inactive. Same read-out and setting: for `Nc1ccc(Nc2ccccc2)cc1` the value was “inactive”.

On to `COc1cccc(-c2ccc(/C=C\CN3CCCCCC3)cc2Cl)c1`, for which the AC50 was 12.3 µM (active).

For the compound `O=C(CCCCCCCCc1cccnc1)N1CCC(C=C(c2ccccc2)c2ccccc2)CC1`, the call was inactive.

As for `CC[C@H]1CC[C@H](NCc2cc3c(cc2OC)[C@H]2C[C@H]2C(=O)N3C)[C@H](c2ccccc2)N1`, the half-maximal activity concentration (AC50) was 16 µM (active).

With `CCn1nc(Cc2ccccc2)cc1C1CCN(C[C@H]2C[C@H](N(C)[C@@H](C(=O)O)C(C)C)C[C@@H]2c2cccc(F)c2)CC1`, the half-maximal activity concentration (AC50) was 11.4 µM (active). As to `COCCOc1cc2cc(C(=O)NC3CCN(C(C)C)CC3)n(CC(=O)Nc3ccc(Cl)cn3)c2cn1`, the AC50 is 12.8 µM (active). Same read-out and setting: the same measure for `CNS(=O)(=O)c1cc(C(=O)N2CCC(CCN3C4CCC3CC(n3c(C)nc5ccccc53)C4)(c3cccc(F)c3)CC2)c(Cl)cc1F` (stereo not drawn): 8.76 µM (active); for `CCN(C(=O)c1cc(C)cc(OC[C@H](C)Nc2ccncc2)c1)C(C)C`: 16.9 µM (active). As to `O=c1[nH]c2ccc(S(=O)CCN3CCC(Cc4ccc(F)cc4)CC3)cc2o1` (stereo not drawn), the half-maximal activity concentration (AC50) was 1.21 µM (active). Regarding `CCOC(=O)c1ccc(C2CCC(NC[C@H](O)COc3ccc(O)c(NS(C)(=O)=O)c3)CC2)cc1` (stereo partly drawn), the half-maximal activity concentration (AC50) is 9.42 µM (active). Consider `O=C(O)CC(O)C(=O)O` (stereo not drawn), for which the outcome was inactive. On the same count and under the same terms, the same measure for `CCOc1cccc(-n2cc(C(=O)N3CCN(c4cc(C(=O)O)c5ccccc5c4)CC3)nc2-c2ccc(C)cc2)c1`: “inactive”. As to `CCOC(=O)COc1ccc2c(c1)CC(NCC(O)c1cccc(Cl)c1)CC2` (stereo not drawn), the concentration at half-maximal activity (AC50) is 32 µM (active). For the compound `COc1ccc(-n2nc(C(F)F)cc2-c2ccc(S(C)=O)cc2)cc1` (stereo not drawn), the concentration at half-maximal activity (AC50) was 25 µM (active). Still for that read-out and setting: the same measure for `Cc1[nH]cnc1C[C@H]1CCc2c(C)c3ccccc3n2C1=O`: 12.2 µM (active).

In the case of `CCc1cc(SCc2sc(-c3ccc(C(F)(F)F)cc3)nc2CN2CCN(c3ccc(OC)cc3)CC2)ccc1OCC(=O)O`, the AC50 was 17.7 µM (active).

(Values after PubChem BioAssay (EPA / NIEHS).)
